# Compounds without any hit were thinned out: in the full panel of roughly 83,000, 20% have a hit.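 Growth was measured after 48 h exposure to one concentration of compound in 96-well plates. Values under 10 count as active.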 Unmarked numbers belong to inactive results. Active and inactive are the calls of the source.
# Test system: HL-60(TB) leukemia
# Assay: NCI-60 one-dose screen, 48 h (100 = growth as untreated, 0 = no growth, -100 = all killed)
# Conditions: 10 µM unless noted
row,Structure (SMILES),growth
1,CCCCn1c(=O)c2c(nc(NCCc3ccc(O)c(O)c3)n2CCC)n(CCCC)c1=O,60.3%
2,OC(CCCCCCCCC(O)CN1CCc2ccccc2C1)CN1CCc2ccccc2C1 (stereo not given),95.1%
3,COc1cc(C(=O)c2cnc(-c3ccc4cc[nH]c4c3)[nH]2)cc(OC)c1OC,-1.01% (active)
4,Cc1ccccc1CC(N)C(=O)O (stereo not given),103%
5,Cn1c(=O)c2c(nc(N3CCCC3)n2C)n(C)c1=O,95.4%
6,COC(=O)c1c2c(c[n+]([O-])c1C)C(=O)C=C(NCc1ccccc1)C2=O,-49.4% (active)
7,O=c1[nH]nc(-c2ccc(Cl)cc2)cc1Cc1cccc([N+](=O)[O-])c1,109%
8,C/C=C/CSC(C)(C)C(=O)NC,98.7%
9,C[C@]12CC[C@@H]3c4ccc(O)c(N)c4CC[C@H]3[C@@H]1CC[C@@H]2O,85.3%
10,CCOC(=O)CCC(NC(=O)c1ccc(N)cc1)C(=O)OCC (stereo not given),102%
11,COc1ccc(-n2nc(C(=O)NCC(=O)O)nc2-c2ccccc2)cc1,96.3%
12,Cc1nc2sccn2c1-c1csc(Nc2ccccc2Cl)n1,19.2%
13,CC(=O)OC1Oc2cc(C)c(C)cc2-c2oc(=O)c(-c3ccc(F)cc3)cc21 (stereo not given),12.5%
14,O=C1OCC2=C1C(c1ccncc1)c1cc3c(cc1N2CCO)OCO3 (stereo not given),99.2%
15,C=C(C)[C@@H]1CC[C@]2(C(=O)N3CCN(C)CC3)CC[C@]3(C)[C@H](CC[C@@H]4[C@@]5(C)C/C(=C/c6ccc(C(F)(F)F)cc6)C(=O)C(C)(C)[C@@H]5CC[C@]43C)[C@@H]12,94.1%
16,CCOc1ccccc1C(=O)/C=C/c1cc2ccccc2[nH]c1=O,-7.94% (active)
17,N/C(=N\N=C\c1ccc2c(c1)OCO2)N/N=C\c1ccc2c(c1)OCO2,80%
18,COc1ccc(C2CC(c3cccc(Nc4ccncc4)c3)=NN2c2ccccc2)cc1 (stereo not given),-32.8% (active)
19,O=c1oc2ccccc2c(Cl)c1Cl,41.4%
20,CC(=O)OCC(=O)C1(O)C(C)CC2C3C=C(C)C4=Cc5c(cnn5-c5ccccc5)CC4(C)C3C(O)CC21C (stereo not given),14.7%

row,Structure (SMILES),growth
1,Oc1ccc(Cl)cc1-c1cc(-c2ccc(Cl)cc2)n[nH]1,60.4%
2,COc1ccc(CCN(CC(=O)N(CC(N)=O)C2CCC[C@@H]2OCc2ccccc2)C(=O)CN(C(=O)CN(CCc2ccc(Cl)cc2)C(=O)CN(C(=O)CN(C)Cc2ccccc2F)[C@H](C)C2CCCCC2)[C@H](C)C2CCCCC2)cc1OC (stereo not given in full),-24.4% (active)
3,NC(CCC(=O)NC(CS)C(=O)NCC(=O)O)C(=O)O (stereo not given),73.1%
4,O=C(NCCN1CCOCC1)Nc1ccc(-c2cc3c(Nc4ccc(Oc5cccc(C(F)(F)F)c5)c(Cl)c4)ncnc3s2)cc1,-25.6% (active)
5,O=C1OC[C@H]2[C@H](c3ccc(O)c(O)c3)c3cc(O)c(O)cc3C[C@H]12,217%
6,COc1ccc2c3c(c4ccccc4cc13)C(=O)N(CCN(C)CCN)C2=O,-58.1% (active)
7,Cc1cc(CC(C)CC(C)(C)C)n(O)c(=O)c1 (stereo not given) (tested in a mixture with another compound),-27.7% (active)
8,O=C1c2ccccc2C(=O)c2cc(Cn3cc[n+](Cc4ccc5ccccc5c4)c3)ccc21,43%
9,O=C(/C=C/c1ccc(Br)cc1)c1ccccc1,81.5%
10,CN(C)Cc1c(-c2ccccc2)[nH]c2ccccc12,92.9%
11,CN(C)c1ccc2nc3ccc(=[N+](C)C)cc-3oc2c1,-21% (active)
12,CCOC(=O)c1c2c(n3ccc(NC(=O)CCN4CCCC4)cc13)C(=O)c1ncccc1C2=O,-34.2% (active)
13,CC(C)(C)NCC(O)COc1c(Br)c(Br)c(Br)c2c1OC(C)(C)C2 (stereo not given),-59.3% (active)
14,FC(F)(F)c1cccc(CNC2CCN(CCc3ccccc3)CC2)c1,46.2%
15,O=C(N/N=C/c1ccc([N+](=O)[O-])cc1)c1ccc2nc(-c3ccc(Cl)cc3)[nH]c2c1,6.58% (active)
16,O=C(Nc1nc(-c2ccc(Br)cc2)cs1)c1cc(-c2ccc(Br)cc2)nc2ccc(Cl)cc12,96.6%
17,CCN(CC)CCCC(C)Nc1cnc(C(=O)Nc2cccc3ccc(OC)nc23)cn1 (stereo not given),72.4%
18,N/C(=N\C(N)=N\c1nc2ccccc2s1)c1ccnc(Cl)c1,1.2% (active)
19,COc1cc2c(cc1OCCCOc1cc3c(cc1OC)C(=O)N1CC(F)(F)C[C@H]1C=N3)N=C[C@@H]1CC(F)(F)CN1C2=O,-12.2% (active)
20,OCc1cccc2ccccc12,93.5%

# — PubChem BioAssay (NCI)
